# Assay results reported in PubChem BioAssay AID602144 (Vanderbilt Specialized Chemistry Center, 2011).
# Several values for one entry are separate records, joined by “and”; a condition that tells them apart may be missing. Equal values may be shown once. Activity calls are given as the source filed them. Cut-off read from the data, not from the text of the source: active = remaining activity below about 50%; inactive = the rest.
# Target: Phospholipase D1 (Homo sapiens) (UniProt Q13393)
# Test: cellular phospholipase D1 activity inhibition – Calu-1 cells, single concentration (AID 602144);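 note: tested at 200 nM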
# Settings: cellular PLD1 activity, active compounds read low
# Phospholipase D1 (Homo sapiens), sequence (Q13393 whole entry, looked up): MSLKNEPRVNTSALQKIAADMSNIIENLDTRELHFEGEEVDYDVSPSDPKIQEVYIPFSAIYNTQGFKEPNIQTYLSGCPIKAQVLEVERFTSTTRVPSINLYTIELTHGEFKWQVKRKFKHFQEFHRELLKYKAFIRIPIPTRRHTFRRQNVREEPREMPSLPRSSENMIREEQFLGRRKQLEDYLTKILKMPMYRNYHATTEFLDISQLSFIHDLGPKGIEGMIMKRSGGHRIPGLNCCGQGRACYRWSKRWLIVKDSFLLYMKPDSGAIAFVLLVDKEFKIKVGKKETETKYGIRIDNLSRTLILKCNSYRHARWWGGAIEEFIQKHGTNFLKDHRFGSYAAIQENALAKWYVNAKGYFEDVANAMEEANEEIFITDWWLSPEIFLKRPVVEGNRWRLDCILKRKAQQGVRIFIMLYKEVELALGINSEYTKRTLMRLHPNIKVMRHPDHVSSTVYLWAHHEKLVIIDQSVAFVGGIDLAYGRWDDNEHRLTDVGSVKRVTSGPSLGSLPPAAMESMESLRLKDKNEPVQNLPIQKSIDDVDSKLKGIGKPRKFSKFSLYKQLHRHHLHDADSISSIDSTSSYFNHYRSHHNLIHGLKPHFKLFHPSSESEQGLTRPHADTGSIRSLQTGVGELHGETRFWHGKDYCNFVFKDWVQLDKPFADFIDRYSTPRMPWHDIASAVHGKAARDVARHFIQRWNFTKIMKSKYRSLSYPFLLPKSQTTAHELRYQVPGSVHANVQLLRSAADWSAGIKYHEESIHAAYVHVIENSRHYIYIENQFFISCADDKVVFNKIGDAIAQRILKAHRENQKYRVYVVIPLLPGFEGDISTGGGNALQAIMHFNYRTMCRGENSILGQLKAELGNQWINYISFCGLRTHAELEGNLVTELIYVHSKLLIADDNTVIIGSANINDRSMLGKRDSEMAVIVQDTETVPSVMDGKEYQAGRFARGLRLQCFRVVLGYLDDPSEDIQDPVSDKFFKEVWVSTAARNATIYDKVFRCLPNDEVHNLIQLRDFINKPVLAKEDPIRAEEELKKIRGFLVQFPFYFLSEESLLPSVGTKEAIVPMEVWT
# Phospholipase D1 (Homo sapiens), sequence (Q13393 whole entry, looked up): as above
row,SMILES,remaining activity
1,O=C(NCCN1CCC2(CC1)C(=O)NCN2c1cccc(F)c1)c1cnc2ccccc2c1,79% (inactive)
2,Nc1ccc(C(=O)NCCN2CCC3(CC2)C(=O)NCN3c2ccccc2)cc1OC(F)(F)F,91.5% (inactive)
3,O=C(NCCN1CCC2(CC1)C(=O)NCN2c1cccc(F)c1)c1cc(C(F)(F)F)ccc1C(F)(F)F,86.3% (inactive)
4,O=C(NCCN1CCC2(CC1)C(=O)NCN2c1ccc(Br)cc1)c1ccc(F)cc1,78.5% (inactive)
5,C[C@@H](CN1CCC2(CC1)C(=O)NCN2c1ccccc1)NC(=O)c1ccc(F)c(F)c1,34.3% (active)
6,O=C(NCCN1CCC2(CC1)C(=O)NCN2c1ccccc1)c1cnc2ccccc2n1,96.5% (inactive)
7,CCCCOc1ccc(C(=O)NCCN2CCC3(CC2)C(=O)NCN3c2cccc(F)c2)cc1,110% (inactive)
8,CC(C)[C@@H](CN1CCC2(CC1)C(=O)NCN2c1ccccc1)NC(=O)c1cc2cc(F)ccc2[nH]1,6.9% (active)
9,C[C@@H](CN1CCC2(CC1)C(=O)NCN2c1ccc(F)c(F)c1)NC(=O)c1ccc2ccccc2c1,25.7% (active)
10,O=C(NCCN1CCC2(CC1)C(=O)NCN2c1ccc(F)cc1)c1ccc2ccccc2c1,75.2% (inactive)
11,Cc1cccc(C(=O)N[C@@H](C)CN2CCC3(CC2)C(=O)NCN3c2ccccc2)c1,70% (inactive)
12,C[C@H](CN1CCC2(CC1)C(=O)NCN2c1ccccc1)NC(=O)c1cc(Br)c(Br)o1,71.8% (inactive)
13,COc1cccc(C(=O)NCCN2CCC3(CC2)C(=O)NCN3c2ccccc2)n1,137% (inactive)
14,Cc1cccc(C(=O)NCCN2CCC3(CC2)C(=O)NCN3c2ccccc2)n1,123% (inactive)
15,O=C(NCCN1CCC2(CC1)C(=O)NCN2c1ccccc1)C(c1ccccc1)c1ccccc1,99.2% (inactive)
16,O=C(NCCN1CCC2(CC1)C(=O)NCN2c1ccc(Br)cc1)c1cnc2ccccc2c1,94.1% (inactive)
17,CCCCCC(=O)N(CCN1CCC2(CC1)C(=O)NCN2c1cccc(F)c1)C(=O)CCCCC,90.1% (inactive)
18,O=C(c1ccc(F)c(F)c1)N1CCC[C@@H]1CN1CCC2(CC1)C(=O)NCN2c1ccccc1,93.7% (inactive)

row,SMILES,remaining activity
1,COc1cc(C(=O)NCCN2CCC3(CC2)C(=O)NCN3c2ccccc2)ccc1N,103% (inactive)
2,O=C(NCCN1CCC2(CC1)C(=O)NCN2c1cccc(F)c1)c1c(F)cccc1F,80.5% (inactive)
3,O=C(NCCN1CCC2(CC1)C(=O)NCN2c1cccc(F)c1)C12CC3CC(CC(C3)C1)C2,98.7% (inactive)
4,COc1cc(OC)cc(C(=O)NCCN2CCC3(CC2)C(=O)NCN3c2cccc(F)c2)c1,97% (inactive)
5,O=C(NCCN1CCC2(CC1)C(=O)NCN2c1ccccc1)c1ncc[nH]1,62.9% (inactive)
6,O=C(NCCN1CCC2(CC1)C(=O)NCN2c1ccc(F)cc1)c1ccc(F)cc1,78.2% (inactive)
7,O=C(NCCN1CCC2(CC1)C(=O)NCN2c1ccccc1)c1cnco1,98% (inactive)
8,O=C(NCCN1CCC2(CC1)C(=O)NCN2c1ccccc1)C1(c2ccccc2)CCC1,94.9% (inactive)
9,O=C(NCCN1CCC2(CC1)C(=O)NCN2c1ccccc1)c1ccncn1,124% (inactive)
10,Nc1cccc(Cl)c1C(=O)NCCN1CCC2(CC1)C(=O)NCN2c1ccccc1,92.9% (inactive)
11,O=C(NCCN1CCC2(CC1)C(=O)NCN2c1cccc(F)c1)c1cc2cc(F)ccc2[nH]1,44% (active)
12,O=C(CCN1CCC2(CC1)C(=O)NCN2c1ccccc1)Nc1ccc(Cl)cc1,122% (inactive)
13,O=C(NCCN1CCC2(CC1)C(=O)NCN2c1cccc(Cl)c1)c1ccc(F)cc1,79.6% (inactive)
14,NC1(CN2CCC3(CC2)C(=O)NCN3c2ccccc2)CCCC1 (tested in a mixture with another compound),85.3% (inactive)
15,O=C1NCN(c2ccccc2)C12CCN(CCN1CCCC1)CC2,116% (inactive)
16,O=C(c1ccc2ccccc2c1)N1CCCC1CN1CCC(n2c(=O)[nH]c3ccccc32)CC1 (stereo unspecified),101% (inactive) and 112% (inactive)
17,O=C(NCCN1CCC2(CC1)C(=O)NCN2c1cccc(Cl)c1)c1ccc2ccccc2c1,57.3% (inactive)
18,O=C(NCCN1CCC2(CC1)C(=O)NCN2c1ccccc1)c1ccnnc1,104% (inactive)
